PubChem BioAssay AID1159580 (chemical genetic matrix, 2015)
In all, about 5,500 compounds went through this assay and about 2,000 (36%) were called active. About 18% were inconclusive and are not listed. Rule as the data show it: active = normalized growth mostly below about 0.91 (no sharp cut-off); inconclusive = no clear call, values can overlap the other calls; inactive = mostly above about 0.92. This is one part of the list.

Experiment: chemical genetic growth profiling, strain panel (AID 1159580);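 also: tested at 20 µM; growth read once vehicle control cultures reached saturation at 30 °C; 1 = growth at the plate median or of vehicle wells; lower values mean less growth of the strain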
Conditions: growth OD

Measured: normalized growth

CC1(C)S[C@@H]2[C@H](NC(=O)[C@H](N)c3ccccc3)C(=O)N2[C@H]1C(=O)O
inactive: S. cerevisiae deletion strains, locus YJR043C, strain POL32, active compounds read low 1 | S. cerevisiae deletion strains, locus YJR066W, strain TOR1, active compounds read low 0.981 | S. cerevisiae deletion strains, locus YKL009W, strain mrt4, active compounds read low 1.01 | S. cerevisiae deletion strains, locus YKL068W, active compounds read low 1 | S. cerevisiae deletion strains, locus YKL085W, strain MDH1 (second series), active compounds read low 1.01 | S. cerevisiae deletion strains, locus YKL085W, strain MDH1, active compounds read low 1.01 | S. cerevisiae deletion strains, locus YKL160W, strain elf1, active compounds read low 0.93 | S. cerevisiae deletion strains, locus YKL190W, strain CNB1, active compounds read low 1.01 | S. cerevisiae deletion strains, locus YKR001C, strain vps1, active compounds read low 0.991 | S. cerevisiae deletion strains, locus YKR026C, strain gcn3, active compounds read low 0.972 | S. cerevisiae deletion strains, locus YKR091W, strain srl3, active compounds read low 0.962 | S. cerevisiae deletion strains, locus YLL001W, strain dnm1, active compounds read low 1 | S. cerevisiae deletion strains, locus YLL026W, active compounds read low 0.966 | S. cerevisiae deletion strains, locus YLL041C, strain sdh2, active compounds read low 0.976 | S. cerevisiae deletion strains, locus YLR027C, strain aat2, active compounds read low 0.983 | S. cerevisiae deletion strains, locus YLR039C, strain RIC1, active compounds read low 0.993 | S. cerevisiae deletion strains, locus YLR058C, strain SHM2, active compounds read low 1.01 | S. cerevisiae deletion strains, locus YLR102C, strain apc9, active compounds read low 0.997 | S. cerevisiae deletion strains, locus YLR113W, strain HOG1, active compounds read low 1.04 | S. cerevisiae deletion strains, locus YLR221C, strain rsa3, active compounds read low 1.02 | S. cerevisiae deletion strains, locus YLR258W, strain gsy2, active compounds read low 0.981 | S. cerevisiae deletion strains, locus YLR262C, strain YPT6 (second series), active compounds read low 0.983 | S. cerevisiae deletion strains, locus YLR262C, strain YPT6, active compounds read low 1.08 | S. cerevisiae deletion strains, locus YLR268W, strain sec22, active compounds read low 1.01 | S. cerevisiae deletion strains, locus YLR320W, strain mms22, active compounds read low 1 | S. cerevisiae deletion strains, locus YLR330W, strain CHS5, active compounds read low 1.01 | S. cerevisiae deletion strains, locus YLR342W, strain FKS1 (second series), active compounds read low 1.01 | S. cerevisiae deletion strains, locus YLR342W, strain FKS1, active compounds read low 0.985 | S. cerevisiae deletion strains, locus YLR357W, strain rsc2, active compounds read low 0.928 | S. cerevisiae deletion strains, locus YLR370C, strain arc18, active compounds read low 0.951 | S. cerevisiae deletion strains, locus YLR371W, strain rom2, active compounds read low 1 | S. cerevisiae deletion strains, locus YLR384C, strain iki3, active compounds read low 0.97 | S. cerevisiae deletion strains, locus YLR418C, strain cdc73, active compounds read low 0.998 | S. cerevisiae deletion strains, locus YML016C, strain PPZ1, active compounds read low 1.01 | S. cerevisiae deletion strains, locus YML032C, strain rad52, active compounds read low 0.994 | S. cerevisiae deletion strains, locus YML120C, strain ndi1, active compounds read low 0.995 | S. cerevisiae deletion strains, locus YML124C, strain tub3, active compounds read low 1 | S. cerevisiae deletion strains, locus YMR058W, strain fet3, active compounds read low 0.968 | S. cerevisiae deletion strains, locus YMR078C, strain ctf18, active compounds read low 1.01 | S. cerevisiae deletion strains, locus YMR125W, strain sto1, active compounds read low 0.964 | S. cerevisiae deletion strains, locus YMR129W, active compounds read low 0.967 | S. cerevisiae deletion strains, locus YMR205C, strain PFK2, active compounds read low 0.993 | S. cerevisiae deletion strains, locus YMR223W, strain ubp8, active compounds read low 1.01 | S. cerevisiae deletion strains, locus YMR231W, strain pep5, active compounds read low 0.985 | S. cerevisiae deletion strains, locus YMR307W, strain GAS1, active compounds read low 0.926 | S. cerevisiae deletion strains, locus YNL067W, strain RPL9B, active compounds read low 1.02 | S. cerevisiae deletion strains, locus YNL071W, strain lat1, active compounds read low 0.977 | S. cerevisiae deletion strains, locus YNL128W, strain TEP1, active compounds read low 1.03 | S. cerevisiae deletion strains, locus YNL183C, strain NPR1, active compounds read low 0.975 | S. cerevisiae deletion strains, locus YNL209W, strain ssb2, active compounds read low 0.956 | S. cerevisiae deletion strains, locus YNL233W, strain BNI4, active compounds read low 1.01 | S. cerevisiae deletion strains, locus YNL248C, strain rpa49, active compounds read low 0.907 | S. cerevisiae deletion strains, locus YNL250W, strain rad50, active compounds read low 0.998 | S. cerevisiae deletion strains, locus YNL271C, strain bni1, active compounds read low 1.03 | S. cerevisiae deletion strains, locus YNL298W, strain CLA4, active compounds read low 1.01 | S. cerevisiae deletion strains, locus YNL307C, strain MCK1, active compounds read low 1 | S. cerevisiae deletion strains, locus YNL322C, strain KRE1 (second series), active compounds read low 0.97 | S. cerevisiae deletion strains, locus YNR049C, strain mso1, active compounds read low 0.946 | S. cerevisiae deletion strains, locus YNR052C, strain pop2, active compounds read low 1 | S. cerevisiae deletion strains, locus YOL006C, strain TOP1, active compounds read low 1.04 | S. cerevisiae deletion strains, locus YOL012C, strain htz1 0.815 | S. cerevisiae deletion strains, locus YOL147C, strain pex11, active compounds read low 1.01 | S. cerevisiae deletion strains, locus YOR001W, strain rrp6, active compounds read low 1 | S. cerevisiae deletion strains, locus YOR061W, strain CKA2, active compounds read low 1.02 | S. cerevisiae deletion strains, locus YOR069W, strain VPS5, active compounds read low 1.01 | S. cerevisiae deletion strains, locus YOR070C, strain gyp1, active compounds read low 0.981 | S. cerevisiae deletion strains, locus YOR080W, strain dia2, active compounds read low 0.959 | S. cerevisiae deletion strains, locus YOR083W, strain WHI5, active compounds read low 0.917 | S. cerevisiae deletion strains, locus YOR106W, strain vam3, active compounds read low 0.914 | S. cerevisiae deletion strains, locus YOR136W, strain idh2, active compounds read low 0.995 | S. cerevisiae deletion strains, locus YOR144C, strain elg1, active compounds read low 0.998 | S. cerevisiae deletion strains, locus YOR184W, strain ser1, active compounds read low 0.999 | S. cerevisiae deletion strains, locus YOR231W, strain MKK1, active compounds read low 1.02 | S. cerevisiae deletion strains, locus YOR265W, strain rbl2, active compounds read low 0.962 | S. cerevisiae deletion strains, locus YOR270C, strain vph1, active compounds read low 0.951 | S. cerevisiae deletion strains, locus YOR290C, strain snf2, active compounds read low 0.92 | S. cerevisiae deletion strains, locus YOR316C, strain cot1, active compounds read low 1 | S. cerevisiae deletion strains, locus YPL051W, strain arl3, active compounds read low 0.947 | S. cerevisiae deletion strains, locus YPL055C, strain LGE1, active compounds read low 1.02 | S. cerevisiae deletion strains, locus YPL078C, strain atp4, active compounds read low 0.953 | S. cerevisiae deletion strains, locus YPL106C, strain sse1, active compounds read low 0.976 | S. cerevisiae deletion strains, locus YPL240C, strain hsp82, active compounds read low 0.974 | S. cerevisiae deletion strains, locus YPL256C, strain CLN2, active compounds read low 1.05 | S. cerevisiae deletion strains, locus YPR119W, strain clb2, active compounds read low 1.01 | S. cerevisiae deletion strains, locus YPR141C, strain kar3, active compounds read low 1 | S. cerevisiae deletion strains, locus YPR163C, strain tif3, active compounds read low 0.999 | S. cerevisiae deletion strains, locus YPR167C, strain met16, active compounds read low 1.02 | S. cerevisiae deletion strains, strain wtn01, active compounds read low 1.01 | S. cerevisiae strains, strain wild type, active compounds read low 1.02
